Experimental data reported in article PMC9911399, “Two distinct binding modes provide the RNA-binding protein RbFox with extraordinary sequence specificity”.
Residue numbers refer to the chain shown, from its start. In all, about 16,000 sequences were measured (“ka relative to ugcaugu”: median about 0.0091, highest 2% from about 0.032 on). This is one part of a sample in which the highest values are shown more often than they occur.

T1: RBFOX1 RRM (Homo sapiens, UniProt Q9NWB1 109-208)
T1 sequence: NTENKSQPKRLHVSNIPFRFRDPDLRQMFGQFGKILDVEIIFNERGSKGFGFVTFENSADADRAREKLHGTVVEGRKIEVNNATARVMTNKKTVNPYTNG

B1: GACGAUG (DNA:RNA)
RNA: GGGAGACCGGAAUUCAGAUUGUCCGACGAUGUUAAAUCCCGUCGUAGCCACCA
DNA 1: CAATCTGAATTCCGGTCTCCC
DNA 2: TGGTGGCTACGACGGGATT
B2: AAAUAUU (DNA:RNA)
RNA: B1 RNA with G25A, C27A, G28U, G31U
DNA 1: CAATCTGAATTCCGGTCTCCC
DNA 2: TGGTGGCTACGACGGGATT
B3: CUUGAAA (DNA:RNA)
RNA: B1 RNA with G25C, A26U, C27U, U30A, G31A
DNA 1: CAATCTGAATTCCGGTCTCCC
DNA 2: TGGTGGCTACGACGGGATT
B4: CGUUCGG (DNA:RNA)
RNA: B1 RNA with G25C, A26G, C27U, G28U, A29C, U30G
DNA 1: CAATCTGAATTCCGGTCTCCC
DNA 2: TGGTGGCTACGACGGGATT
B5: GUCGUGC (DNA:RNA)
RNA: B1 RNA with A26U, A29U, U30G, G31C
DNA 1: CAATCTGAATTCCGGTCTCCC
DNA 2: TGGTGGCTACGACGGGATT
B6: UGCUUGU (DNA:RNA)
RNA: B1 RNA with G25U, A26G, G28U, A29U, U30G, G31U
DNA 1: CAATCTGAATTCCGGTCTCCC
DNA 2: TGGTGGCTACGACGGGATT
B7: UUGCUCG (DNA:RNA)
RNA: B1 RNA with G25U, A26U, C27G, G28C, A29U, U30C
DNA 1: CAATCTGAATTCCGGTCTCCC
DNA 2: TGGTGGCTACGACGGGATT
B8: UUGCUCC (DNA:RNA)
RNA: GGGAGACCGGAAUUCAGAUUGUCCUUGCUCCUUAAAUCCCGUCGUAGCCACCA
DNA 1: CAATCTGAATTCCGGTCTCCC
DNA 2: TGGTGGCTACGACGGGATT
B9: UCCGUGC (DNA:RNA)
RNA: B8 RNA with U26C, G27C, C28G, C30G
DNA 1: CAATCTGAATTCCGGTCTCCC
DNA 2: TGGTGGCTACGACGGGATT
B10: UUGCCCG (DNA:RNA)
RNA: B8 RNA with U29C, C31G
DNA 1: CAATCTGAATTCCGGTCTCCC
DNA 2: TGGTGGCTACGACGGGATT
B11: GUGCUUG (DNA:RNA)
RNA: B8 RNA with U25G, C30U, C31G
DNA 1: CAATCTGAATTCCGGTCTCCC
DNA 2: TGGTGGCTACGACGGGATT
B12: UGAUUGG (DNA:RNA)
RNA: B8 RNA with U26G, G27A, C28U, C30G, C31G
DNA 1: CAATCTGAATTCCGGTCTCCC
DNA 2: TGGTGGCTACGACGGGATT
B13: UGCUUGG (DNA:RNA)
RNA: B1 RNA with G25U, A26G, G28U, A29U, U30G
DNA 1: CAATCTGAATTCCGGTCTCCC
DNA 2: TGGTGGCTACGACGGGATT
B14: UUGGUGC (DNA:RNA)
RNA: B8 RNA with C28G, C30G
DNA 1: CAATCTGAATTCCGGTCTCCC
DNA 2: TGGTGGCTACGACGGGATT
B15: UCCUGCU (DNA:RNA)
RNA: B8 RNA with U26C, G27C, C28U, U29G, C31U
DNA 1: CAATCTGAATTCCGGTCTCCC
DNA 2: TGGTGGCTACGACGGGATT
B16: UGCUUAU (DNA:RNA)
RNA: B8 RNA with U26G, G27C, C28U, C30A, C31U
DNA 1: CAATCTGAATTCCGGTCTCCC
DNA 2: TGGTGGCTACGACGGGATT

What follows are binders tested against T1, RBFOX1 RRM (assay: EMSA; HiTS-Eq, 1 nM pool, 10 min; buffer printed only for the single-RNA assays: 10 mM Tris pH 7.5, 150 mM NaCl, 3.4 mM EDTA, 0.001% NP-40, 30 C). Details: tags: His6 N-terminal (pET28a); label: 5' 32P.
Procedure, shortened: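 Purified RbFox RRM (wild type or mutant) was equilibrated for 10 min in 50 µL with 1 nM of a 5′-radiolabelled pool of RNA with 7 randomized nucleotides, its flanks annealed to DNA oligonucleotides, across increasing protein concentrations. Free RNA was separated by 8% native PAGE, excised, reverse-transcribed, PCR-barcoded and sequenced on an Illumina HiSeq 2500. Relative association constants came from read-count changes of each variant against the control reaction, normalised to the cognate motif.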

| Binder | binding signal |
| --- | --- |
| B1 | 0.0266 KA relative to UGCAUGU |
| B2 | 0.00092 KA relative to UGCAUGU |
| B3 | 0.00785 KA relative to UGCAUGU |
| B4 | 0.0132 KA relative to UGCAUGU |
| B5 | 0.0206 KA relative to UGCAUGU |
| B6 | 0.0532 KA relative to UGCAUGU |
| B7 | 0.0477 KA relative to UGCAUGU |
| B8 | 0.0158 KA relative to UGCAUGU |
| B9 | 0.0168 KA relative to UGCAUGU |
| B10 | 0.0225 KA relative to UGCAUGU |
| B11 | 0.053 KA relative to UGCAUGU |
| B12 | 0.0223 KA relative to UGCAUGU |
| B13 | 0.0481 KA relative to UGCAUGU |
| B14 | 0.0277 KA relative to UGCAUGU |
| B15 | 0.0144 KA relative to UGCAUGU |
| B16 | 0.0138 KA relative to UGCAUGU |
